Laboratory results published in PubChem BioAssay.
A number with no mark means an inactive call.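 How the source made its calls: active means RAM network inhibition above 8.4% in each of two replicates, 3 SD over the compound average; inconclusive means above 8.4% inhibition in only one replicate; inactive means 8.4% inhibition or less in each replicate.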

test: RAM signaling pathway blockade in yeast – S. cerevisiae, Pdr1DBD-CYC8 efflux-inhibited sensitized strain, primary screen (AID 1298);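 further: 0% = DMSO untreated cells without growth and 100% = 10 µM 1-NA-PP1 full growth; higher means more yeast growth rescued from 5-FOA killing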; conditions: S. cerevisiae cbk1-as DSE1-URA3 strain, 5-FOA growth OD615, 2 d; at 50 µM; stronger effect = higher value

Q: Which RAM network inhibition does the source give for `O=C(CSc1nnnn1-c1cccc2c1CCCC2)N1CCOCC1` here?
A: 2.95%

Q: Which RAM network inhibition does the source give for `CS(=O)(=O)N1CCN(c2nc(-c3ccc(F)cc3)cs2)CC1` here?
A: 3.11%

Q: Which RAM network inhibition does the source give for `CN1CCN(c2ccccc2NC(=O)C(Cc2ccccc2)n2cccc2)CC1` (stereo not drawn) here?
A: 4.23%

Q: Which RAM network inhibition does the source give for `O=C(Nc1cccnc1)c1ccccc1F` here?
A: 2.95%

Q: With `COc1ccccc1NC(=O)CSc1nnc(-c2ccccn2)n1Cc1ccco1` as the molecule, how does the RAM network inhibition read?
A: 2.52%

Q: For `Cc1cccn2cc(CCNC(=O)c3ccc(Br)o3)nc12`, which RAM network inhibition is on record?
A: 1.91%

Q: For `Cc1ccccc1-n1nc(-c2ccc(N)cc2)cc1N`, which RAM network inhibition is on record?
A: 2.8%

Q: Which RAM network inhibition does the source give for `COc1ccc(-c2noc(Cc3ccccc3OC)n2)cc1` here?
A: 1.94%

Q: Which RAM network inhibition does the source give for `COc1cccc(C(c2sc3ncnn3c2O)N2CC(C)OC(C)C2)c1` (stereo not drawn) here?
A: 2.05%

Q: Which RAM network inhibition does the source give for `C=CCn1c(O)c(C2=c3ccccc3=NC2=O)s/c1=N/c1nccs1` here?
A: 5.25%

Q: With `O=C(O)C1CCCCC1C(=O)NCc1cn2ccccc2n1` (stereo not drawn) as the molecule, how does the RAM network inhibition read?
A: 9.11%

Q: For `Cn1c(C(=O)N2CCN(C(=O)c3ccco3)CC2)cc2c(=O)n(C)c3ccccc3c21`, which RAM network inhibition is on record?
A: 2.87%

Q: For `CCOc1ccc2[nH]cc(S(=O)(=O)c3ccc(F)cc3)c(=O)c2c1`, which RAM network inhibition is on record?
A: 2.36%

Q: Which RAM network inhibition does the source give for `Cc1ccc(C)c(C(=O)CSc2n[nH]c(C)n2)c1` here?
A: 1.5%

Q: For `Cc1cccc(Cn2c(N3CCCCC3C)nc3c2c(=O)[nH]c(=O)n3C)c1` (stereo not drawn), which RAM network inhibition is on record?
A: 2.4%

Q: Which RAM network inhibition does the source give for `Cc1nnc(SCC(=O)N2CCOCC2)n1C` here?
A: 2.02%

Q: Which RAM network inhibition does the source give for `N#CC1=C(N)Oc2n[nH]c(-c3ccccc3)c2C1c1cccc(OC(=O)N2CCOCC2)c1` (stereo not drawn) here?
A: 5.62%

Q: With `CCOc1cc(-c2nc(-c3ccncc3)no2)cc(OCC)c1OCC` as the molecule, how does the RAM network inhibition read?
A: 5.16%

Q: Which RAM network inhibition does the source give for `CC(=O)Nc1nnc(C)s1` here?
A: 1.53%

Q: With `CSC1=NCCN1C(=O)c1ccc(S(=O)(=O)N2CCOCC2)cc1` as the molecule, how does the RAM network inhibition read?
A: 3.04%

Q: With `CCCC(NS(=O)(=O)c1ccc(OC)cc1)C(=O)O` (stereo not drawn) as the molecule, how does the RAM network inhibition read?
A: 3.19%

Q: Which RAM network inhibition does the source give for `CCOC(=O)Cn1c(=O)oc2cc(S(=O)(=O)Nc3ccc(F)cc3)ccc21` here?
A: 7.5%

Q: For `CNC(=O)c1c(NC(=O)c2nc3ccccc3s2)sc2c1CCC2`, which RAM network inhibition is on record?
A: 5.05%
